In all, about 1,400 compounds went through this assay and about 50 (4%) were called active.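 The calls were made as follows: active = fitted curve reaches 30% CPE protection at or below the top valid dose, with every test run called active; inconclusive = test runs disagree, some active and some not; inactive = every test run inactive, including effects in the wrong direction.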 These entries were drawn from the full list. Potency and affinity values are given separately.
Assay: antiviral rescue of DENV2-infected BHK-21 cells – cell-based, ATP luminescence, cherry-pick, dose response (AID 687031)
Settings: BHK-21 DENV2 CPE protection, 5 d; series mostly up to 19.5 µM

outcome, inactive:
COc1cccc(-c2ccc3c(c2)[C@H]2[C@H](CCN2S(=O)(=O)c2cn(C)cn2)[C@@H](CO)N3)c1, CS(=O)(=O)N1[C@@H]2CNC[C@H]1C2c1ccc(-c2ccccc2)cc1 (some centres not stated), Cc1ccccc1-c1ccc(C2[C@@H]3CN(C(=O)Cc4ccncc4)C[C@H]2N3)cc1 (some centres not stated), COc1cccc(NC(=O)N2[C@@H]3CNC[C@H]2C3c2ccc(-c3ccccc3)cc2)c1 (some centres not stated), C[C@@H]1CN([C@H](C)CO)C(=O)c2cccc(NC(=O)Nc3ccc4c(c3)OCO4)c2O[C@H]1CN(C)C(=O)Nc1ccccc1, CCOC(=O)CC[C@H](NC(=O)Cn1cnc2c(OCc3ccccc3)ncnc21)C(=O)OCC, COc1ccc(C(CNC(=O)COc2cc(C)ccc2Cl)N2CCCCC2)cc1 (configuration not stated), COc1ccc2o/c(=N\O)c(C(=O)Nc3ccc(C)cc3)cc2c1, COc1cc(S(=O)(=O)NCc2ccncc2)c(OC)cc1Br, CO[C@@H]1CN(C)C(=O)c2ccc(NC(=O)CC(F)(F)F)cc2OC[C@H](C)N(C(C)=O)C[C@@H]1C, O=C1Nc2ccccc2SC1c1ccccc1 (configuration not stated), O=C1Nc2ccccc2C(=O)N(C2CCCC2)C1C(=O)NC1CC1 (configuration not stated), C[C@@H]1CN([C@H](C)CO)C(=O)c2cc(N(C)C)ccc2O[C@@H](C)CCCCO[C@@H]1CN(C)C(=O)CCC(F)(F)F, OC(COc1ccc(Cl)cc1Cl)Cn1ccnc1 (configuration not stated), Cc1nccn1CC(O)COc1ccc(Cl)cc1Cl (configuration not stated), CCC(C(=O)Nc1c(C)cccc1C)n1c(-c2ccc(=O)[nH]c2)nc2ccccc21 (configuration not stated), O=C(NCc1ccc2c(c1)OCO2)C(=O)NCC1OCCCN1S(=O)(=O)c1ccccc1 (configuration not stated), Cc1ccc(C(=O)NCC(=O)Nc2ccc(S(=O)(=O)Nc3cc(C)nc(C)n3)cc2)cc1, O=C(C[C@H]1CC[C@@H]2[C@H](COC[C@H](O)CN2C(=O)Cc2ccccc2)O1)NC1CCCC1, Cc1ccc(S(=O)(=O)Nc2cccc(C(=O)NCCCn3ccnc3)c2)cc1F, CCOC(=O)N1CCC(NS(=O)(=O)c2ccc(C#N)cc2)CC1, CCOC(=O)N1CCC(NC(=O)c2cccc3c2C(=O)N(CCOC)C3)CC1, CC(C)OC(=O)c1ccc(NCc2cc(O)ccc2O)cc1, CCOC(=O)N1C=CC=C[C@@H]2[C@@H](N3C(=O)c4ccccc4C3=O)C(=O)N21, COc1ccc(C2CC(c3cccs3)=NN2C(=O)CCC(=O)O)cc1OC (configuration not stated), COc1ccc(NC(=O)Nc2cccc3c2O[C@H](CN(C)C(=O)Nc2ccc(OC)cc2)[C@@H](C)CN([C@@H](C)CO)C3=O)cc1, Cc1cccnc1, Cc1ccccc1NS(=O)(=O)c1ccc(S(=O)(=O)N2CCCC2)cc1, CC(=O)N1c2ccc(S(=O)(=O)NCCC(=O)N3CCCC(C)C3)cc2CC1C (configuration not stated), CCOc1ccc(C(=O)Nc2ccc(CN3CCOCC3)cc2)cc1Cl, Cc1ccc(NC(=O)C2CCCCC2)cc1C, Brc1ccc(OCc2nnc(SCC3CCCCC3)o2)cc1, N#CCSc1ccccc1NC(=O)CN1C(=O)C(=O)N(Cc2ccccc2)C1=O, COc1ccccc1N1CCN(S(=O)(=O)CCNC(=O)CCc2ccccc2)CC1, COCCNC(=O)CCC1CCN(Cc2ccc(-c3ccccc3)cc2)CC1, C[C@@H]1CN([C@H](C)CO)C(=O)Cc2cc(NC(=O)CCCCCC(=O)Nc3ccccc3N)ccc2O[C@@H]1CN(C)Cc1ccc(Cl)c(Cl)c1, CCc1nc2c(OCCc3cccc(OC)c3)cccn2c1N(C)C(=O)c1ccc(C)cc1, CCCN1[C@H](C(=O)OC)[C@@H](CO)[C@@H]2Cn3c(ccc(C4=CCCC4)c3=O)[C@@H]21, CN1[C@@H]2Cn3c(ccc(C4=CCCC4)c3=O)[C@H]1[C@@H](C(=O)N1CCCCC1)[C@@H]2CO, O=C(Nc1ccc2c(c1)OCCO2)c1cccc(C(=O)Nc2ccc3c(c2)OCCO3)c1, O=C(COC(=O)CNC(=O)c1ccc(Cl)cc1)Nc1ncc(C(F)(F)F)cc1Cl, Cc1ccccc1OCC(=O)OCC(=O)NCCNC(=O)COC(=O)COc1ccccc1C, CC1CC(C)CN(C(=O)COC(=O)c2nccnc2N)C1 (configuration not stated), O=C(COc1ccc(-c2nnco2)cc1)NCc1ccccc1Cl, Cc1ccccc1S(=O)(=O)N1[C@H](C#N)[C@H](c2ccccc2)[C@@H]1CO, CN1C(=O)c2cc(NC(=O)NC3CCCC3)ccc2OC[C@H]2O[C@@H](CC(=O)NCC3CC3)CC[C@@H]21, Cc1ccccc1-c1cnc(C(O)c2cccc(C)c2C)[nH]1 (configuration not stated), CC(C)c1ccc(S(=O)(=O)N2CCN(C(=O)n3ccnc3)CC2)cc1, CC(=O)Nc1cc(-c2ccc(C(=O)NC3CC3)cc2)cn2c(-c3cccc(C(F)(F)F)c3)cnc12, Cc1ccc(NC(=O)C2(c3cccs3)CCOCC2)cc1C, COc1ccc(C(CNC(=O)CCNC(=O)c2ccc(Br)cc2)N2CCOCC2)cc1 (configuration not stated), Cc1ccccc1-c1csc(C(C)(O)c2ccccc2)n1 (configuration not stated), O=C(c1ccncc1)N1CCCC(N2CCN(c3cccc(C(F)(F)F)c3)CC2)C1 (configuration not stated), O=C(c1cc(C2CC2)on1)N1CCCC(N2CCN(c3cccc(C(F)(F)F)c3)CC2)C1 (configuration not stated), CN(CC(=O)Nc1ccc(Cl)cc1)C(=O)CCc1nc2sc3c(c2c(=O)[nH]1)CCCC3, CC#CCN1C(=O)N[C@@H](c2ccccc2)C(C(=O)OC)=C1C, COC(=O)[C@@H]1[C@H](CCc2ccccc2)NC(=O)N(Cc2ccccc2)[C@@H]1C, O=S(=O)(NN=Cc1cccc(Cl)c1)c1ccccc1, Cc1ccc2c(COC(=O)CNC(=O)c3ccccc3)cc(=O)oc2c1, COc1cc(OC)cc(C(=O)NCCC(c2ccccc2)c2ccccc2)c1, C[C@@H]1CCCCO[C@@H](CN(C)S(=O)(=O)c2ccc(F)cc2)[C@@H](C)CN([C@@H](C)CO)C(=O)c2cc(NC(=O)c3ccccc3)ccc2O1, C[C@@H]1CN([C@H](C)CO)C(=O)c2cc(NC(=O)c3ccccc3)ccc2O[C@@H](C)CCCCO[C@@H]1CN(C)S(=O)(=O)c1ccc(F)cc1, Cc1noc(C)c1NC(=O)Nc1ccc2c(c1)C(=O)N([C@@H](C)CO)C[C@@H](C)[C@@H](CN(C)C)OCCCC[C@@H](C)O2, Cc1noc(C)c1NC(=O)Nc1ccc2c(c1)C(=O)N([C@@H](C)CO)C[C@@H](C)[C@@H](CN(C)Cc1ccccc1)OCCCC[C@@H](C)O2, Cc1cnc(CNC(=O)C2CCC(=O)N(Cc3ccc(Cl)cc3)C2)[nH]1 (configuration not stated), ClC(CCN1CCN(Cc2ccccc2)CC1)c1ccccc1 (configuration not stated), Cc1cccc(N(CC(=O)NC(C)(C)C)C(=O)CNC(=O)c2cccs2)c1C, CS(=O)(=O)N1CCc2cc(C(=O)N3CCN(c4ccccc4)CC3)ccc21, CC1CCN(C(=O)COC(=O)c2cc3ccccc3oc2=O)CC1, CCOC(=O)N1CCC(NCCNC(=O)c2ccc(F)c(F)c2)CC1, Cc1noc(C)c1NC(=O)N(C)C[C@@H]1Oc2c(NS(=O)(=O)c3ccccc3)cccc2C(=O)N([C@@H](C)CO)C[C@@H]1C, CCNC(=O)C1(C)CCN(Cc2noc(-c3c(C)noc3C)n2)C1 (configuration not stated), O=C(NC1CCCCC1)N[C@H]1C=C[C@@H](CC(=O)N2CCOCC2)O[C@@H]1CO, O=C(C[C@H]1C=C[C@H](NS(=O)(=O)c2ccccc2)[C@H](CO)O1)N1CCC(Cc2ccccc2)CC1, CCN(c1ccccc1)S(=O)(=O)c1ccc(OC)c(NC(=O)C2CCC2)c1, Cc1cccc(OCC(=O)NNC(=O)C2CCCCC2C(=O)O)c1 (configuration not stated), c1ccc(-c2ccc(OCCN3CCOCC3)cc2)cc1, CN1CCN(CCOc2ccc(-c3ccccc3)cc2)CC1, Cc1cc(=O)oc2cc(OCCSCCN3CCCC3)ccc12, O=C(NCc1cc(C(F)(F)F)cc(C(F)(F)F)c1)C1CC(c2cccc(F)c2)=NO1 (configuration not stated), O=C(C[C@@H]1CC[C@H]2[C@@H](COC[C@@H](O)CN2C(=O)c2ccncc2)O1)NCc1ccc(-c2ccccc2)cc1, CCCC[C@@H]1CNC(=O)C(=O)N1CCCCC1CCCCC1, CCC(=O)Nc1ccc2c(c1)C(=O)N(C)[C@@H]1CC[C@H](CC(=O)N[C@@H](C)c3ccccc3)O[C@@H]1CO2, O=C(NCc1ccccc1F)[C@H]1N[C@H]2c3ccc(-c4ccccc4F)c(=O)n3C[C@H]2[C@@H]1CO, O=C(NCCN1CCCC1)[C@H]1N[C@H]2c3ccc(-c4ccccc4)c(=O)n3C[C@H]2[C@@H]1CO, O=C(c1cc(-c2ccccc2)n[nH]1)N1CCN(S(=O)(=O)c2ccccc2)CC1, COCCn1nnnc1C(c1cc2cc(C)ccc2[nH]c1=O)N1CCN(C2CCCCC2)CC1 (configuration not stated), CCN(CC(=O)Nc1cc(Cl)ccc1-n1cncn1)Cc1nc2ccccc2c(=O)[nH]1, CCN(CC(=O)Nc1c(F)cccc1F)C(=O)c1cccc(S(=O)(=O)NCc2ccccc2)c1, C[C@@H]1CN([C@H](C)CO)C(=O)Cc2cc(NC(=O)Cn3cnnn3)ccc2O[C@@H]1CN(C)Cc1ccc(C(=O)Nc2ccccc2N)cc1, Cc1cnc(CN(C)C(=O)CC2C(=O)NCCN2Cc2cccc(F)c2F)[nH]1 (configuration not stated), CCCN1CCC(NC(=O)CC2C(=O)NCCN2Cc2cccc(OC)c2)CC1 (configuration not stated)

— PubChem BioAssay AID687031 (Broad Institute, 2013)
